Screens as filed in PubChem.
Hits are enriched below; roughly 1.9% of the tested compounds scored in any of these assays.
HTT cytoprotect: Huntington cell model cytoprotection by ATP luminescence; PC12 HTT-Q103 induced, cytoprotection, ATP luminescence, 40 h; Potency, µM (doses to about 56.4 µM), for inactives: cytoprotection (ATP increase), actives largely listed as activators; actives 0.14% (n = 230,000); AID 1471; note: % of control where 0% means no effect; nearly all actives have a fitted effect of over 45% in size
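Compounds added alongside 100 nM tebufenozide, which induces toxic Q103 huntingtin exon 1-GFP in stable PC12 cells; surviving cells quantified by luminescent ATP measurement. Medium: phenol red-free DMEM, 5% equine and 5% calf serum.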
IMPase Li cell: membrane-permeable IMPase blocker, potentiated with lithium | CHO-M1 cells, IP1 TR-FRET (IP-One), carbachol + lithium | Potency, µM (doses to about 59.4 µM), for inactives: top-dose activity, negative = IMPase inhibition, hits mostly inhibitors | actives 0.35% (n = 210,000);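 note: IP1 builds up when IMPase is blocked and the TR-FRET signal falls; plate controls were basal vehicle for no effect and high inhibitor control for full effect; nearly all actives have a fitted effect of over 50% in size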
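CHO cells stably expressing M1 receptor (2000/well) were cultured 16–30 h, then exposed to compounds with a small lithium addition for 30 min at 37C. IP1 was measured by TR-FRET competition; AC50 from Hill fits.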
HttQ103 aggreg: reduces HttQ103-GFP aggregates in PC12 cells; PC12 HttQ103-GFP aggregates, Acumen cytometry, 40 h; Potency, µM (doses to about 46.1 µM), for inactives: top-dose activity change, negative = inhibition, most hits filed as inhibitors; actives 1.1% (n = 220,000); note: % is set by controls: 0 for no effect and ±100 for the full control effect; nearly all actives have a fitted effect of over 60% in size
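Compounds (qHTS titration) were added to PC12 cells expressing an ecdysone-driven HTT exon 1 Q103–GFP fusion after induction with 100 nM tebufenozide. Aggregate formation was measured as GFP objects in cell lysates.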
ERK EGF inh: blocks ERK signaling stimulated by EGF | HEK293-V1b, EGF-stimulated phospho-ERK AlphaScreen | Potency, µM (doses to about 11.5 µM), inactives show at the highest dose activity change, negative = inhibition, usual class: inhibitors | actives 0.41% (n = 130,000);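 note: plate controls were stimulated vehicle wells for no effect and unstimulated vehicle basal for full effect; nearly all actives have a fitted effect of over 55% in size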
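Compounds are titrated over HEK293-V1b cells kept overnight in 1% FBS. After 30 min at 37C, EGF (25 nM final) triggers ERK phosphorylation for 5 min, measured by AlphaScreen in lysates.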
NPSR antagonist: antagonists of human neuropeptide S receptor cAMP signaling. Q6W5P4. CHO-NPSR cells, cAMP TR-FRET, antagonist mode. Potency, µM (series often up to 38.3 µM), inactives show top-dose activity change, negative = inhibition, hits mostly inhibitors. actives 1% (n = 220,000); note: % is set by controls: 0 for no effect and ±100 for the full control effect; nearly all actives have a fitted effect of over 50% in size
Target sequence (Q6W5P4 whole entry, looked up): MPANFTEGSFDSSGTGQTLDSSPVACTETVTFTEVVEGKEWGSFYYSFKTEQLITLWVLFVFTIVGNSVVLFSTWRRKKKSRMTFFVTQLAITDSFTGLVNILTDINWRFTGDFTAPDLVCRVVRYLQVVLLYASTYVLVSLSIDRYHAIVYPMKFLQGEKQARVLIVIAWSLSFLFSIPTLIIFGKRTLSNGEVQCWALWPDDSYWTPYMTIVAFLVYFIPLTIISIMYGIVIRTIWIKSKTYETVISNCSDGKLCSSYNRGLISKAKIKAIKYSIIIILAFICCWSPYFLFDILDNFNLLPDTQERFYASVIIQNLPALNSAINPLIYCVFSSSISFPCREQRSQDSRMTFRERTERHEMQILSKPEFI
Numbers without * were called inactive; ? = inconclusive; . = no result given; [ ] = dose if it differs, or a comment. Calls come from the whole dose curve; as a rule, active = well fitted curve in the direction sought with a large enough effect; inconclusive = small, poorly fitted or top-dose-only effect, or another doubt; inactive = no such curve, though single readings can be large; an effect the other way counts as inactive or inconclusive. Potency is the fitted concentration of half-maximal effect.

SMILES | HTT cytoprotect | IMPase Li cell | HttQ103 aggreg | ERK EGF inh | NPSR antagonist
C=CCc1cccc(CNc2nc3ccccc3n2C(C)C)c1O | -65% | 8%[38.3 µM] | 18µM* | . | ?
COC(=O)c1c(NC(=O)Nc2ccc(Cl)cc2)sc(C)c1C | -10% | ? | 5% | . | 10µM*
Cc1ccc(C(=O)O)cc1N1C(=O)c2cccc3cc(Br)cc(c23)C1=O | -36% | 2.2µM* | 9% | . | -11%[46.1 µM]
CCOC(=O)/C=C/S(=O)(=O)c1ccc(NC(C)=O)cc1 | -162% | 11%[38.3 µM] | 4µM* | . | ?
O=C(c1cc2c(s1)-c1ccccc1OC2)N1CCN(c2ccccc2)CC1 | -10% | 7.9µM* | -12% | . | -20%[46.1 µM]
O=C(c1cccc(S(=O)(=O)N2CCCC2)c1)c1cccc(S(=O)(=O)N2CCCC2)c1 | -9%[10 µM] | 12%[38.3 µM] | 11µM* | . | -16%[46.1 µM]
CC(=O)O[C@@H]1C(CO[Si](C)(C)C(C)(C)C)=C(Br)C(=O)[C@@H]2O[C@]12C | -95% | 3% | . | -11% | .
Cc1nc2ccccc2nc1SCC(=O)N1CCC(C)CC1 | 3% | 13µM* | -4% | . | ?
Nc1c(S(=O)(=O)O)cc(Nc2cccc(S(N)(=O)=O)c2)c2c1C(=O)c1ccccc1C2=O | 4%[10 µM] | 3% | . | . | .
CCCn1c(SCC(=O)c2cc(C)n(-c3ccc4c(c3)OCO4)c2C)n[nH]c1=O | 3.5µM* | 12% | -29% | 12% | -13%[46.1 µM]
CC(C)(C)c1ccc(C(O)CCCN2CCC(C(O)(c3ccccc3)c3ccccc3)CC2)cc1 (centres undefined) | -99% | 17% | 22µM* | -3% | ?
Nc1c(C(=O)O)cnc2c(-c3ccc(Cl)cc3)cnn12 | -93% | 23% | -12% | 7% | -16%
Cc1ccccc1Oc1cc(-n2ncc(Cl)c(Cl)c2=O)ncn1 | -97%[10 µM] | -20% | ? | ? | 2.5µM*
C1CCOC1 | -23% | 9% | . | . | .
N#CCCn1c(=O)c(-c2cccs2)nc2cnc(Oc3cccc(Cl)c3)nc21 | 8% | ? | . | 5% | .
Oc1cc2c(cc1O)[C@@H]1c3ccc(O)c(O)c3OC[C@]1(O)C2 | -120% | 17% | . | ? | .
COc1cccc(NC(=O)CSc2ncnc3c2oc2ccccc23)c1 | -23% | 11µM* | -5% | . | ?
CCCCCc1ccc(OCCC[n+]2ccccc2)c(CCCCC)c1 | -96%[10 µM] | . | 3.2µM* | ? | -58%
COc1ccc(-c2nnn(CC(=O)N(CCCN3CCOCC3)C(C(=O)NC3CCCC3)c3ccc(C)o3)n2)cc1 (centres undefined) | . | 15% | . | 5% | 10µM*
COC(=O)NC/C=C\c1nc(CCCO)co1 | 8%[10 µM] | . | . | . | .
Cc1n[nH]c(C)c1N1C(=O)c2cccc3cc(Br)cc(c23)C1=O | 2% | -17%[38.3 µM] | 3% | . | 7%[46.1 µM]
Cc1cc2c(nc1C)CCCN2C[C@H](C)O/N=C1/[C@H]2O[C@@H]2[C@@H](O)[C@H]2[C@H]1CCn1c(=O)n(-c3ccccc3)c(=O)n12 | -5%[10 µM] | . | . | . | .
C=CCc1cccc(/C=N/NC(=O)C(C)Nc2ccc(C)cc2)c1O (centres undefined) | 9%[10 µM] | 1% | 8.9µM* | -2% | -18%
CCN(CC)c1ccc(-n2c(C)c(C(C)=O)c(C(C)=O)c2C)cc1 | -8%[0.074 µM] | 4%[38.3 µM] | 22µM* | . | -23%[46.1 µM]
CCCCCc1cc(O)c2c(C)cc(=O)oc2c1 | -9%[10 µM] | ? | 25µM* | . | -10%[46.1 µM]
SMILES | HTT cytoprotect | IMPase Li cell | HttQ103 aggreg | ERK EGF inh | NPSR antagonist
COc1ccc(NC(=O)/C(C#N)=C\c2cc(C)n(-c3ccc(Oc4ccc([N+](=O)[O-])cn4)cc3)c2C)cc1 | -19% | 24%[38.3 µM] | -10% | . | -3%[46.1 µM]
CNc1sc(C(=O)c2cccs2)c(N)c1-c1nc2ccccc2s1 | 5%[10 µM] | -16%[38.3 µM] | -7% | . | 3.2µM*
Cc1ccccc1Cn1nc(C)c(NC(=O)c2cc(CC(C)C)on2)c1C | 8%[10 µM] | . | -1%[9.22 µM] | 1%[57.5 µM] | -27%
CCCCN(CC)CCNC(=O)c1cc2c(C)nc3ccccc3c2o1 | -6% | 22% | 9% | -1% | -2%[46.1 µM]
CCCn1c(NC(=O)c2cccc(S(=O)(=O)N3CCCC3)c2)nc2ccccc21 | -1%[0.074 µM] | 2%[38.3 µM] | 11µM* | . | ?
C[C@@H]1CN=C2N(CCNC(=O)CCC3CCCCC3)[C@H](Cc3ccc(O)cc3)CN21 | 31%[10 µM] | -1% | 18%[9.22 µM] | -6%[57.5 µM] | -31%
Cc1ccc(C(=O)[C@@H]2[C@@H]3[C@@H](C(=O)[C@@H]4OC[C@H]3O4)[C@@H]3C=Cc4ccccc4N23)cc1 | -3% | . | . | . | .
CCOC(=O)CNC(=O)O[C@H]1C(=O)c2ccc(OC)cc2O[C@@H]1c1ccc2c(c1)OCO2 | . | 10% | . | -11% | .
OCCCc1nc2n(n1)C(c1cccs1)C=C(c1ccc(Br)cc1)N2 (centres undefined) | -28%[10 µM] | 24%[38.3 µM] | 11µM* | . | ?
CCOc1ccc(/C(O)=C2/C(=O)C(=O)N(CCOCCO)C2c2cccnc2)cc1 (centres undefined) | -6% | 11µM* | 5% | . | ?
CCOc1ccc(C2C(C(=O)c3ccc(C)o3)=C(O)C(=O)N2CCCN(CC)CC)cc1 (centres undefined) | 8%[10 µM] | . | -26%[9.22 µM] | -12%[57.5 µM] | 4%
CS(=O)(=O)c1cccc(C(=O)NCc2ccccc2)c1 | -18%[10 µM] | -4% | -1% | . | 2%[46.1 µM]
O=C(Nc1cccc(S(=O)(=O)N2CCCCC2)c1)Nc1ccc(Cl)cc1Cl | 4%[10 µM] | 14% | 14µM* | 3% | ?
CC(C)CCn1c(-c2nonc2N)nc2ccccc21 | -3%[10 µM] | 9% | 11µM* | 7% | 1%[46.1 µM]
Cc1cccc(CNc2nc(-c3cccnc3)nc3ccccc23)c1 | -24% | 22% | . | 32µM* | .
COC(=O)N1C2CC3(C)C=C(C)OC1(C)C3c1ccccc12 (centres undefined) | 9%[10 µM] | 10% | . | . | .
